Reference: ChEMBL document CHEMBL2218924, “A broad activity screen in support of a chemogenomic map for kinase signalling research and drug discovery” (Biochem J, 2013)

What follows are compounds tested against MAP kinase-interacting serine/threonine-protein kinase 2 (Homo sapiens) (UniProt Q9HBH9). Conditions: at 10 µM.
MAP kinase-interacting serine/threonine-protein kinase 2 (Homo sapiens), sequence (Q9HBH9 whole entry, looked up): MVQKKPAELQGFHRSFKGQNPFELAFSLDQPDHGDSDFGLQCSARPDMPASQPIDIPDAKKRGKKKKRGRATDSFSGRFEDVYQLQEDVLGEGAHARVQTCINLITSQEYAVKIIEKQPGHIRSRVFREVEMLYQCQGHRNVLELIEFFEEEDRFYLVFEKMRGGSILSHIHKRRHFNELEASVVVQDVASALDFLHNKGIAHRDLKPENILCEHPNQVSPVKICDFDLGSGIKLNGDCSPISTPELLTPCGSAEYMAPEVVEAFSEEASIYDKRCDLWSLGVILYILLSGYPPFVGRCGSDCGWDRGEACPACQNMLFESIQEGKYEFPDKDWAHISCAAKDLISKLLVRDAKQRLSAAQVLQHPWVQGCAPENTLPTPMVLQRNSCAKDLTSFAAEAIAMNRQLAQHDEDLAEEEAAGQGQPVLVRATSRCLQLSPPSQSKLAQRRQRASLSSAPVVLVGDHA

| Structure (SMILES) | residual activity [%] |
| --- | --- |
| O=c1cc(-c2cccc3c2Sc2ccccc2S3)oc(N2CCOCC2)c1 | 94 |
| C[C@@H](N)[C@H]1CC[C@H](C(=O)Nc2ccncc2)CC1 | 77 |
| Cc1nc(-c2ccccc2)c(-c2ccncc2)o1 | 77 |
| CCC(=O)Nc1ccc2ncnc(Nc3cccc(Br)c3)c2c1 | 9 |
| Cn1cnc2cc3c(Nc4cccc(Br)c4)ncnc3cc21 | 13 |
| CC(C)n1cnc2/c(=N/c3cccc(Cl)c3)nc(NCCO)[nH]c21 | 77 |
| Oc1c2ccccc2c2c3c(cccc13)N=N2 | 10 |
| COc1cc2ncnc(Nc3ccc(O)c(Br)c3)c2cc1OC | 6 |
| N#C/C(=C(\N)Sc1ccc(N)cc1)c1ccccc1C(F)(F)F | 106 |
| CCOc1cc2ncnc(Nc3cccc(Br)c3)c2cc1OCC | 7 |
| O=C1NC(=O)c2c1c1c3ccccc3[nH]c1c1[nH]c3cc(Br)ccc3c21 | 41 |
| CC#CC(=O)Nc1cc2c(Nc3ccc(F)c(Cl)c3)ncnc2cn1 | 90 |
| NC(=O)c1ccc2[nH]c(-c3ccc(Oc4ccc(Cl)cc4)cc3)nc2c1 | 19 |
| O=C(Nc1cccc(Nc2nccc(Nc3cccc(C(F)(F)F)c3)n2)c1)C1CC1 | 77 |
| O=c1c2ccccc2[nH]c(=S)n1CCN1CCC(=C(c2ccc(F)cc2)c2ccc(F)cc2)CC1 | 103 |
| Ic1cccc(CSc2nnc(-c3ccncc3)o2)c1 | 89 |
| O=C1NC(=O)/C(=C/c2ccc3c(c2)OC(F)(F)O3)S1 | 96 |
| Cc1ccc(NC2=CC(=O)c3sc(C)nc3C2=O)cc1 | 110 |
| CC(=O)O/N=C1\C(=C2\C(=O)Nc3cc(Br)ccc32)Nc2ccccc21 | 92 |
